About 3,000 (1%) of roughly 290,000 compounds were called active. For the sample, actives were picked, then their nearest neighbours and some compounds at random. A number with no mark means an inactive call. Cut-off read from the data, not from the text of the source: active = inhibition mostly above about 36% (no sharp cut-off); inactive = mostly below about 34%.

The nature of this experiment: NOD1 signaling inhibitors, primary screen, cell-based, luminescence, uHTS (AID 1578).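 Note: HEK-293T reporter cells stimulated with the NOD1 agonist gamma-tri-DAP.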 The conditions noted are these: NOD1-driven NF-kB luciferase reporter cells, at 4 µM, active compounds read high.
As for `CCOc1ccccc1NC(=O)CSc1ccccc1`, the inhibition is -13.6%. For `COc1ccc(CN2CCNC(=O)C2CC(=O)NCCc2cnccn2)cc1C` (stereo not given) the value was -22.4%.

`COc1cccc(C(CNC(=O)C(c2ccccc2)c2ccccc2)N(C)C)c1` (stereo not given): the inhibition was -20.7%.

Consider `CCCNC(=O)c1n[nH]c(=O)c2ccccc12`, for which the inhibition is -12.4%. For `O=C(Cc1ccccc1)NCCc1cn2ccsc2n1` the value was -3.8%.

For `Cc1ccc(-c2ccc(/C=C3\C(=O)ON=C3c3ccccc3)o2)c([N+](=O)[O-])c1`, the inhibition was 70.5% (active). The figure for `Cc1[nH]c(C)c(S(=O)(=O)NCc2ccc(Cl)cc2)c1C(=O)N1CCCC1` is -23.5%; for `CC(C)CC(=O)Nc1ncc([N+](=O)[O-])s1` it is 3.6%.

For `O=C(COc1ccccc1)Nc1ccc2[nH]ncc2c1`, the inhibition was -11.3%.

As for `Cc1ccc(NC(=O)CN2CCN(C(=O)C3CCCO3)CC2)c(C)c1` (stereo not given), the inhibition was -8.7%. The figure for `O=C(NNC(=O)C12CC3CC(CC(C3)C1)C2)c1ccccn1` is 102% (active).

Regarding `Cc1c(O)ccc2c(=O)c(Oc3ccccc3)coc12`, the inhibition was -2.7%. The figure for `CCCC(=O)NC(C)c1nc2ccccc2n1C` (stereo not given) is 36.2% (active); for `CC(C)=CCN1CCN(C/C(Cl)=C/c2ccccc2)CC1CCO` (stereo not given) it is 1.6%.

In the case of `O=C(NCc1ccc2c(c1)OCO2)c1nc(S(=O)(=O)Cc2ccccc2)ncc1Cl`, the inhibition was 16.2%. The figure for `Cc1cccc(C(=O)Nc2nnc(S(=O)(=O)N3CCC(C)CC3)s2)c1` is 21.6%. For `O=C1NN(c2ccccc2)C(=O)/C1=C/c1ccc(Sc2cccc3ccccc23)o1` the value was 74.7% (active). The figure for `Cc1ccc(-c2cc(NC(=O)CCl)n(-c3ccccc3)n2)cc1` is 16%; for `CC1(C)CC(=O)C=C(Nc2cc(-c3ccccc3)[nH]n2)C1` it is -25.9%.

Take `Cc1c(C(=O)O)[nH]c2c1C(=O)CC(c1ccccc1)C2` (stereo not given): the inhibition is -0.4%. The figure for `CC1CC(C)(C)Nc2ccc(N=O)cc21` (stereo not given) is 41.9% (active); for `Cc1nn2c3ccccc3n(Cc3ccccc3)c2nc1=O` it is -20.5%.

As to `Cc1ccc(Sc2ccc(NC(=O)CCl)cc2)cc1C`, the inhibition is 21.2%. Take `CCCc1cc(NCCCO)n2c(nc3ccccc32)c1C#N`: the inhibition was -0.5%. The figure for `Cc1cccc(NC(=S)NC(=O)c2oc3ccccc3c2C)n1` is -35.5%; for `Cc1cc(NC(=O)CCCS(=O)(=O)c2nc(-c3cccs3)cc(C(F)(F)F)n2)no1` it is 91% (active); for `CCOC(=O)c1c(-c2ccc(C)cc2)csc1NC1=NS(=O)(=O)c2ccccc21` it is 24%. Turning to `Oc1ccc(Cc2ncc(C(F)(F)F)cc2Cl)cc1`, the inhibition was 5.6%. The figure for `COc1ccc(O)c(-c2[nH]ncc2C(=O)c2cccc(C)c2)c1` is -6.8%.

For the compound `O=C1COc2ccc(C(=O)COC(=O)CCc3ccc(S(=O)(=O)N4CCOCC4)cc3)cc2N1`, the inhibition was 1.2%. Consider `CC1CCc2nc(/C(C#N)=C/c3cccnc3)sc2C1` (stereo not given), for which the inhibition is -52.3%. With `Cc1ccc(C(=O)Nc2ncn[nH]2)cc1`, the inhibition was -32.8%. The figure for `Brc1cccc(CN2CCCCCC2)c1` is -23%. For `O=C(/C=C\Nc1ccc2c(c1)OCO2)c1cccs1` the value was -64.5%; for `CC1CN(Cc2c(O)ccc3c(=O)c(-c4ccccc4)coc23)CC(C)O1` (stereo not given), -13.3%; for `Cc1ccc(-c2nc3[nH]c(=O)cc(NC(=O)c4cccs4)n3n2)cc1`, -1.6%. The figure for `COc1ccc(-c2[nH]c(-c3ccccc3)nc2SCC(=O)Nc2nccs2)cc1` is 82.4% (active).

For the compound `COc1ccccc1-c1cc(C(=O)N/N=C/c2sccc2C)c2ccccc2n1`, the inhibition is -11.4%. Regarding `CC1CCc2cc(F)ccc2N1C(=O)CSc1nnc2c(n1)[nH]c1ccc(F)cc12` (stereo not given), the inhibition is 25.7%. For `O=C(NC1CC1)c1ccc(-c2nc3ccccc3s2)s1` the value was 70.1% (active); for `COc1ccccc1N1CCN(C(=O)CN2C(=O)C3CCCCC3C2=O)CC1` (stereo not given), -30.6%; for `COc1ccc(/C=N/NC(N)=S)cc1`, -8.2%. For `O=C(N/N=C/c1ccc2c(c1)OCO2)c1ccc2c(c1)OCO2` the value was -42.6%; for `COc1ccc(C(=O)C2CCCN(Cc3ccc4nonc4c3)C2)cc1OC` (stereo not given), -4.5%; for `COc1ccc(-c2csc(NC(=S)NC(=O)c3ccc(S(=O)(=O)N(C)C)cc3)n2)cc1OC`, -1.9%. The figure for `CCOc1ncccc1C(=O)N1CCN(C(c2ccccc2)c2ccccc2)CC1` is -13%. Consider `CCOc1ccc(Cl)cc1CNCCCSc1ncccn1`, for which the inhibition is 5.6%. As for `CCn1c(=O)c(C(C)=O)c(O)c2ccccc21`, the inhibition is -17%. The figure for `CCCC[C@@H]1CNC(=S)N1CCC12CC3CC(CC(C3)C1)C2` is -25.1%; for `CN1C(=S)SC(/[N+]([O-])=C\c2ccc(Cl)cc2)C1(C)C` (stereo not given) it is 84.4% (active); for `O=C(N/N=C/c1ccc(Cl)cc1)c1sccc1OCc1ccc(F)cc1` it is -25.8%. On to `CN1CCc2c(sc(NC(=O)C3COc4ccccc4O3)c2C(N)=O)C1` (stereo not given), for which the inhibition is -27.9%. Regarding `COc1ccc(C(C(=O)NC2CCCCC2)N(C(=O)c2ccco2)c2ccccc2C(C)=O)cc1OC` (stereo not given), the inhibition was -17.6%.

In the case of `N=c1ccn(Cc2cccc(Cl)c2)cc1`, the inhibition is 8.9%. The figure for `Cc1ccc(OCC(=O)N2CCc3ccccc3C2)cc1` is 4.6%; for `CCN1CCN(C(=O)c2ccc(-c3nc4ccccc4s3)s2)CC1` it is -43.4%. For `CC1(C)OC(=O)CC1C(=O)NCc1ccccc1` (stereo not given) the value was -18.4%; for `CCOC(=O)NNC(=O)CCn1c2c(c3ccccc31)CCCC2`, 55.3% (active); for `CCC(c1nnc(SCC(=O)NC23CC4CC(CC(C4)C2)C3)o1)N(C)C` (stereo not given), -5.8%. The figure for `CCc1ccccc1NC(=O)Nc1ccc(F)cc1` is -25.3%; for `COc1ccc(NC(=S)Nc2ccc(N)c([N+](=O)[O-])c2)cc1` it is -69.8%.

As for `O=C(O)COc1ccc(Br)cc1C(c1c(C(=O)O)[nH]c2ccccc12)c1c(C(=O)O)[nH]c2ccccc12`, the inhibition was -18.7%.

Turning to `Cc1ccc(C)c(N2CCN(C(=O)c3ccc4nc(-c5ccco5)c(-c5ccco5)nc4c3)CC2)c1`, the inhibition was -1.9%. For `CCC(=O)Nc1cc2nn(-c3ccc(C)cc3)nc2cc1C` the value was 58.2% (active). The figure for `C=CCSc1nc(C)c(CC(=C)C)c(=O)[nH]1` is -23.6%.

The record behind these values is PubChem BioAssay AID1578 (Sanford-Burnham Center for Chemical Genomics, 2009).
